# Measured values as given in the supplement of paper PMC12636033.
# ± gives the standard deviation of the averaged measurements. In all, about 33,000 sequences were measured (“E-score (rank enrichment, -0.5 to 0.5)”: median about -0.0028, highest 2% from about 0.23 on). Shown is part of a subset that was picked to be rich in the highest values.
# Tested on: 2Sb-muMax20 (muMax20 with two 1,3-bis(methyl)benzene Cys staples, A13C/A17C and Q88C/A92C, C-terminal Lys)
# Assay: PBM 8-mer E-score (E-score (rank enrichment, -0.5 to 0.5)); higher = stronger preferential binding
# Protocol: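 Protein binding microarray (universal PBM chip covering all 10-mers in fixed probe flanks) with chemically synthesized human Max(13-93) bHLH-LZ analogs (not full-length Max) bearing noncanonical residues (hArg, Tha, Aib, Nle at 65) and aromatic Cys staples. Read-out per 8-mer (and its reverse complement): E-score (rank-based enrichment, -0.5 to 0.5) and Z-score of median probe intensity.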
row,Sequence,PBM 8-mer E-score
1,AATGCAAA,0.247 ± 0.034
2,TACCCTCA,0.0472 ± 0.026
3,ACATGTAA,0.217 ± 0.026
4,CAGTATAC,0.0863 ± 0.1
5,ACTTATGC,-0.0277 ± 0.024
6,CGTGGAAC,-0.0767 ± 0.0022
7,AACCCCAC,0.177 ± 0.082
8,ATTGGCTG,-0.0784 ± 0.03
9,ATTTTATG,0.0605 ± 0.031
10,GCTACTAC,0.233 ± 0.0041
11,CCAACCCC,0.19 ± 0.044
12,AACAATGC,0.23 ± 0.044
13,GAAGTTTA,-0.0783 ± 0.12
14,CCTTATTA,0.28 ± 0.023
15,CACACTAG,0.0294 ± 0.013
16,ACGGCTTA,0.0267 ± 0.027
17,AATTACCC,0.286 ± 0.012
18,ACTATTAT,0.194 ± 0.027
19,CTATTTTA,0.193 ± 0.048
20,CAAGGCAC,0.0684 ± 0.076
21,GTTAAGTA,0.0909 ± 0.029
22,TCCATTAA,-0.0453 ± 0.043
23,CCCCCACC,-0.264 ± 0.062
24,ATAGATAC,0.239 ± 0.02
25,AGCGTGCC,-0.0325 ± 0.041

row,Sequence,PBM 8-mer E-score
1,CCTAATTA,0.0703 ± 0.012
2,CGTGGCAG,-0.0638 ± 0.045
3,GCCCCTCC,0.274 ± 0.099
4,AGATAACC,0.0753 ± 0.022
5,AGAAACAA,0.252 ± 0.0078
6,ACAATAAT,0.2723 ± 0.0017
7,CTATATAC,0.214 ± 0.027
8,GTATATAC,0.296 ± 0.039
9,TAACCGTA,0.179 ± 0.033
10,ATTCCCCA,0.345 ± 0.0051
11,ATATATAC,0.289 ± 0.038
12,AAGCGCTT,0.309 ± 0.011
13,GAGGCTCC,-0.117 ± 0.064
14,TCTAGTCA,0.105 ± 0.035
15,AATTTCCC,0.301 ± 0.032
16,CGTGCACG,0.357 ± 0.019
17,AGGAATGA,0.00801 ± 0.012
18,ATTTAAAC,0.167 ± 0.021
19,GTCTTCTA,0.00543 ± 0.00074
20,ATTGGGGA,0.244 ± 0.0088
21,GACTATTA,-0.0384 ± 0.062
22,AATAAAAA,0.187 ± 0.046
23,AATAATGG,0.138 ± 0.0076
24,AATCATGA,0.136 ± 0.035
25,ACACAACG,0.0437 ± 0.0021

row,Sequence,PBM 8-mer E-score
1,ACAATTGA,0.194 ± 0.031
2,ATAATGGA,0.185 ± 0.0033
3,CTGTAATA,0.0526 ± 0.019
4,GAATAGCA,0.146 ± 0.046
5,AAGAATCG,0.202 ± 0.011
6,CTCCTTAA,-0.0933 ± 0.1
7,AGCCCCCA,-0.192 ± 0.049
8,AGCGTCGG,-0.117 ± 0.08
9,ACACATAT,0.124 ± 0.021
10,AATACGTA,0.231 ± 0.019
11,CACTTAAG,0.0265 ± 0.011
12,AGGAAGGC,-0.0526 ± 0.077
13,AATGAAGG,0.0344 ± 0.037
14,CTACAAGC,-0.00747 ± 0.0035
15,GCTAGGTA,-0.0432 ± 0.18
16,AAAACCCA,0.145 ± 0.034
17,GTACGTTA,0.0622 ± 0.061
18,ATAAAAGC,0.113 ± 0.0099
19,ATCATGAG,0.0432 ± 0.081
20,ATTATCCA,0.0946 ± 0.055
21,AAAATCAG,-0.00194 ± 0.044
22,AATCACAG,-0.0581 ± 0.1
23,CCTAAAGC,0.0284 ± 0.038
24,CTCGTGCA,0.0182 ± 0.011
25,CAACATGG,0.138 ± 0.066

row,Sequence,PBM 8-mer E-score
1,CTCCCCTA,0.182 ± 0.019
2,ACCGTCAT,0.0687 ± 0.082
3,CACACATA,0.00584 ± 0.1
4,AGGAGGGA,-0.0776 ± 0.0034
5,ACATTGAT,0.105 ± 0.0059
6,ACTATATC,0.271 ± 0.019
7,ATCTTAAA,0.0723 ± 0.05
8,AAGACCGT,-0.244 ± 0.028
9,GGGACCGA,-0.24 ± 0.04
10,CGCAAACG,-0.0619 ± 0.011
11,AACGACAT,0.126 ± 0.076
12,CGCAGTAA,0.0928 ± 0.087
13,AGTTCAAA,-0.0257 ± 0.13
14,ACATATAG,0.131 ± 0.031
15,CCCATAAC,0.128 ± 0.0013
16,GACTGCCA,-0.0667 ± 0.023
17,TCCTGGCA,-0.0907 ± 0.03
18,AATGAACA,0.129 ± 0.016
19,CCTGTTTA,0.137 ± 0.0084
20,ACGTGATA,0.244 ± 0.05
21,ATTTACGA,0.13 ± 0.011
22,GGTCTCTA,-0.0733 ± 0.014
23,CTATTACA,0.14 ± 0.041
24,CATCGCGA,0.056 ± 0.036
25,ATTACTAG,-0.0604 ± 0.047

row,Sequence,PBM 8-mer E-score
1,AGTATTCC,0.115 ± 0.061
2,AGTTTCAC,0.045 ± 0.0036
3,ACGGCAGC,-0.302 ± 0.045
4,ACTCTGTC,-0.111 ± 0.023
5,ACTACACA,0.266 ± 0.055
6,AAATATGT,0.148 ± 0.031
7,CGGTCACG,-0.188 ± 0.076
8,CCATATCA,0.076 ± 0.055
9,AAGGGTGG,0.0428 ± 0.051
10,GGATGGCA,0.267 ± 0.059
11,ACCTAGGA,0.0803 ± 0.054
12,GGTGGGAA,0.0964 ± 0.019
13,GGCCACGA,-0.0901 ± 0.0031
14,CCGTGATA,-0.132 ± 0.043
15,CTCGCGAC,0.107 ± 0.013
16,AGACAATC,0.113 ± 0.029
17,AATCAAAC,0.16 ± 0.021
18,AACGTATA,0.251 ± 0.032
19,ACGGGGTG,0.118 ± 0.023
20,ATACACAC,0.0901 ± 0.038
21,AAATAGGG,0.286 ± 0.0043
22,GCCAGTGA,0.0103 ± 0.058
23,CTTTTGTA,0.136 ± 0.035
24,ACTACATG,0.123 ± 0.031
25,ACGCACAA,0.0307 ± 0.012

row,Sequence,PBM 8-mer E-score
1,ATTGTCTA,0.277 ± 0.0069
2,ACGGGAAT,-0.08 ± 0.016
3,GATACGCA,0.115 ± 0.031
4,ACGCGGCA,-0.1504 ± 0.0011
5,ACGTACGC,0.0419 ± 0.012
6,ACAAATGG,0.266 ± 0.032
7,ACAAAATA,0.193 ± 0.13
8,CATTTCCG,-0.0659 ± 0.0054
9,AGGCGCTA,-0.116 ± 0.03
10,AATATGGG,0.178 ± 0.024
11,CCTACTAG,0.0815 ± 0.034
12,ATTAATGA,0.278 ± 0.055
13,ATCTCGAC,-0.0985 ± 0.011
14,GAATCTAC,0.0758 ± 0.0052
15,GATATTAC,0.187 ± 0.088
16,CCGAGCCA,-0.115 ± 0.0049
17,CTAACACA,-0.028 ± 0.069
18,GTACAAAC,0.028 ± 0.04
19,ACCCCAAC,0.217 ± 0.019
20,GAAAGGAA,0.00148 ± 0.06
21,CATACAAC,0.254 ± 0.0055
22,AGCGCTCG,-0.0768 ± 0.062
23,CATACGTA,0.3021 ± 0.0027
24,CCCAGCGA,-0.132 ± 0.046
25,ATTATACC,0.237 ± 0.011

row,Sequence,PBM 8-mer E-score
1,AGGTCCGA,-0.128 ± 0.028
2,ATTGTATA,0.273 ± 0.017
3,CATTAGAA,0.00421 ± 0.034
4,CCCATCAA,0.12 ± 0.019
5,TCCCCGAA,0.0276 ± 0.02
6,GGCCCCAC,0.103 ± 0.019
7,CTCTTTGA,-0.0279 ± 0.036
8,ACTTCACA,0.0282 ± 0.023
9,GGAACACC,-0.18 ± 0.026
10,GCATGCGA,0.266 ± 0.042
11,TGTTTCAA,0.13 ± 0.063
12,TCCCCCAA,-0.179 ± 0.0084
13,AAATAACA,0.0873 ± 0.044
14,CCCATCAC,0.249 ± 0.026
15,AGATTGCA,-0.04038 ± 0.00028
16,GATTAAGA,0.129 ± 0.0066
17,GTACCTAA,0.015 ± 0.015
18,GGTTCCAC,-0.0645 ± 0.035
19,TAGTTGAA,0.23 ± 0.012
20,GGACCAGA,-0.2186 ± 0.0017
21,ATATTCAT,0.238 ± 0.022
22,ATGATACC,0.127 ± 0.024
23,ACCGCTAT,-0.0561 ± 0.049
24,TAGACGAA,-0.053 ± 0.022
25,ACGTATGC,0.238 ± 0.066

row,Sequence,PBM 8-mer E-score
1,CTAATTAC,0.139 ± 0.051
2,CGGGGATA,0.0352 ± 0.012
3,GGCTCGGA,-0.242 ± 0.019
4,CACGTGCC,0.377 ± 0.015
5,TACGTGCA,0.1615 ± 0.00067
6,CTACTTTA,-0.0218 ± 0.0086
7,ACTTCAAA,-0.125 ± 0.065
8,GTTGCTAA,0.124 ± 0.023
9,CTGTCATC,0.0122 ± 0.062
10,AAGACACG,0.23 ± 0.029
11,CCTGCACC,-0.0811 ± 0.0012
12,TGCACTAA,0.102 ± 0.019
13,GACCCCAA,0.129 ± 0.058
14,AAGATCTG,0.0847 ± 0.069
15,TACAGAAA,0.256 ± 0.021
16,ACATGTAG,0.275 ± 0.021
17,ACGTTATA,0.105 ± 0.0054
18,ACGTGGTG,0.316 ± 0.034
19,GAAGGGGC,0.128 ± 0.0016
20,GACAAGTC,-0.141 ± 0.038
21,TAATTGCA,0.178 ± 0.022
22,AAGCCTGA,-0.17 ± 0.034
23,GCGGGAAA,0.0716 ± 0.025
24,CCCTCACC,0.0586 ± 0.062
25,ATCATTAA,0.0944 ± 0.13

row,Sequence,PBM 8-mer E-score
1,AATGACCC,0.231 ± 0.0025
2,CGTCTCCA,-0.0564 ± 0.02
3,ATAACTTA,0.0822 ± 0.028
4,AGTAGGGG,0.306 ± 0.0088
5,ATATAAAA,0.186 ± 0.049
6,GGCCCGCC,-0.185 ± 0.11
7,ATGCATTC,0.248 ± 0.054
8,ACTGGTGC,-0.0379 ± 0.026
9,GGACGTGA,-0.108 ± 0.045
10,ATATACTA,0.2955 ± 0.0011
11,TAAGGCTA,0.0712 ± 0.066
12,ACTTGGGA,-0.129 ± 0.03
13,ACGCACAT,0.235 ± 0.024
14,CAATAAAC,0.0373 ± 0.052
15,TACAATAA,0.331 ± 0.05
16,ATTATATC,0.224 ± 0.0096
17,AGACCCCA,0.283 ± 0.011
18,TAATATAA,0.152 ± 0.00074
19,GGCGCGAC,-0.163 ± 0.064
20,ACGTGATC,0.187 ± 0.028
21,AGTTTATC,0.182 ± 0.027
22,ATAATTGA,0.258 ± 0.029
